Legend:
Experiment in all cases: log2 ratio of Biotin-Ahx-Ub-VS probe labelling (fragment/DMSO); higher = less target engagement (more negative = stronger competition), active = hit call of the paper (q ≤ 0.05, log2 ratio ≤ -1)
Settings in all cases: compound concentration: 200 uM; treatment time: 3 h
[1] = molecular target: T1, USP42 (UniProt Q9H9J4)
T1 sequence (whole entry): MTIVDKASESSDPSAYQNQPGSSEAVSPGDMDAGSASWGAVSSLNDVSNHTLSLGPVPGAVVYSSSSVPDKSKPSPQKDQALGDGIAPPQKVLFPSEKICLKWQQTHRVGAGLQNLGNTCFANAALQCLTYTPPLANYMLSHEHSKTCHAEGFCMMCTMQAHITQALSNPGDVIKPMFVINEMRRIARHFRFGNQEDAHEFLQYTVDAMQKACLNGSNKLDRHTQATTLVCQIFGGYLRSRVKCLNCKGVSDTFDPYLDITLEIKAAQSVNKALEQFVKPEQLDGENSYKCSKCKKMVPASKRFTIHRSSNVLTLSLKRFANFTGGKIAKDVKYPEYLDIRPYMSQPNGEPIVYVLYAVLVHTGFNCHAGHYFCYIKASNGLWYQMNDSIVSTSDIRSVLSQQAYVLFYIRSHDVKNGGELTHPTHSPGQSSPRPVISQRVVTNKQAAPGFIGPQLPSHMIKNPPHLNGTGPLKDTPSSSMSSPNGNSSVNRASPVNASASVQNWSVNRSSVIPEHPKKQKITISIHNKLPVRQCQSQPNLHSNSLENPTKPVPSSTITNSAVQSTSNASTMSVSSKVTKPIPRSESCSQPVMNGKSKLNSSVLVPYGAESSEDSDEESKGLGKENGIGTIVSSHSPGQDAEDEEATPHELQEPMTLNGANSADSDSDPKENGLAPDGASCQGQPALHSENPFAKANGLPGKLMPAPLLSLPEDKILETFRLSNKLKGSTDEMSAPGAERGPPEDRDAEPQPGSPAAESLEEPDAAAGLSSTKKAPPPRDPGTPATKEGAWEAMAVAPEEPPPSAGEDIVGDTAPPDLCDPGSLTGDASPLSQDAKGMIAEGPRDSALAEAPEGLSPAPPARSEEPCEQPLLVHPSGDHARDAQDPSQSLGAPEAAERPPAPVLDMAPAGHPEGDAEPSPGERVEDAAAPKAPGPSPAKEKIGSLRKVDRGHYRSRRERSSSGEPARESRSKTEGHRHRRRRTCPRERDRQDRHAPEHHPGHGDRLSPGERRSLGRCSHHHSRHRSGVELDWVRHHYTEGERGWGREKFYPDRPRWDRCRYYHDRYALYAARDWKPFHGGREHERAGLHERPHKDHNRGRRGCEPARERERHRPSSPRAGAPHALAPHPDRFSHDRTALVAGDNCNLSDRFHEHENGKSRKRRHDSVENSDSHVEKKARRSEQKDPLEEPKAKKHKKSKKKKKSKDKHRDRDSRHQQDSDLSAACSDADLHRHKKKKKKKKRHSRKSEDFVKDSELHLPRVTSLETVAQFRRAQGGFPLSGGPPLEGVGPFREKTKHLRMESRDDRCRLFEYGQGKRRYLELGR
Method in brief: (§1)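 The table lists average log2 ratios of fragment over vehicle, from an unpaired t-test on global-median-normalised Spectronaut label-free quantities. Proteins with ≥2 unique peptides were used. Samples were HEK293T lysate (495 µg) treated in triplicate with fragment at 200 µM or vehicle for 3 h, then with Biotin-Ahx-Ub-VS (0.5 µM final) for 1 h, with labelled DUBs NeutrAvidin-enriched and run by diaPASEF LC-MS/MS.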

[2] = molecular target: USP46 (UniProt P62068)
Chain of USP46 (P62068 whole entry): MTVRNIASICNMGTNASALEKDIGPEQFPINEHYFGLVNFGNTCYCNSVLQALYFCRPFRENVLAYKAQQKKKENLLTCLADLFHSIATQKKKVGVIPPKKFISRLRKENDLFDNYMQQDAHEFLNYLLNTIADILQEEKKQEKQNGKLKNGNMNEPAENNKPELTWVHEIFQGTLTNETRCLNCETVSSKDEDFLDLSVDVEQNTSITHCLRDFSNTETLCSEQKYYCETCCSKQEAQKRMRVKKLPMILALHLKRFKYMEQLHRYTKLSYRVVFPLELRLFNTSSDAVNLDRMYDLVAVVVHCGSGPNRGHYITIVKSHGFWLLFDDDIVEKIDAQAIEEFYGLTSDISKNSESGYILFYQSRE
Method in brief: as §1

[3] = molecular target: T2, USP47 (UniProt Q96K76)
T2 sequence (whole entry): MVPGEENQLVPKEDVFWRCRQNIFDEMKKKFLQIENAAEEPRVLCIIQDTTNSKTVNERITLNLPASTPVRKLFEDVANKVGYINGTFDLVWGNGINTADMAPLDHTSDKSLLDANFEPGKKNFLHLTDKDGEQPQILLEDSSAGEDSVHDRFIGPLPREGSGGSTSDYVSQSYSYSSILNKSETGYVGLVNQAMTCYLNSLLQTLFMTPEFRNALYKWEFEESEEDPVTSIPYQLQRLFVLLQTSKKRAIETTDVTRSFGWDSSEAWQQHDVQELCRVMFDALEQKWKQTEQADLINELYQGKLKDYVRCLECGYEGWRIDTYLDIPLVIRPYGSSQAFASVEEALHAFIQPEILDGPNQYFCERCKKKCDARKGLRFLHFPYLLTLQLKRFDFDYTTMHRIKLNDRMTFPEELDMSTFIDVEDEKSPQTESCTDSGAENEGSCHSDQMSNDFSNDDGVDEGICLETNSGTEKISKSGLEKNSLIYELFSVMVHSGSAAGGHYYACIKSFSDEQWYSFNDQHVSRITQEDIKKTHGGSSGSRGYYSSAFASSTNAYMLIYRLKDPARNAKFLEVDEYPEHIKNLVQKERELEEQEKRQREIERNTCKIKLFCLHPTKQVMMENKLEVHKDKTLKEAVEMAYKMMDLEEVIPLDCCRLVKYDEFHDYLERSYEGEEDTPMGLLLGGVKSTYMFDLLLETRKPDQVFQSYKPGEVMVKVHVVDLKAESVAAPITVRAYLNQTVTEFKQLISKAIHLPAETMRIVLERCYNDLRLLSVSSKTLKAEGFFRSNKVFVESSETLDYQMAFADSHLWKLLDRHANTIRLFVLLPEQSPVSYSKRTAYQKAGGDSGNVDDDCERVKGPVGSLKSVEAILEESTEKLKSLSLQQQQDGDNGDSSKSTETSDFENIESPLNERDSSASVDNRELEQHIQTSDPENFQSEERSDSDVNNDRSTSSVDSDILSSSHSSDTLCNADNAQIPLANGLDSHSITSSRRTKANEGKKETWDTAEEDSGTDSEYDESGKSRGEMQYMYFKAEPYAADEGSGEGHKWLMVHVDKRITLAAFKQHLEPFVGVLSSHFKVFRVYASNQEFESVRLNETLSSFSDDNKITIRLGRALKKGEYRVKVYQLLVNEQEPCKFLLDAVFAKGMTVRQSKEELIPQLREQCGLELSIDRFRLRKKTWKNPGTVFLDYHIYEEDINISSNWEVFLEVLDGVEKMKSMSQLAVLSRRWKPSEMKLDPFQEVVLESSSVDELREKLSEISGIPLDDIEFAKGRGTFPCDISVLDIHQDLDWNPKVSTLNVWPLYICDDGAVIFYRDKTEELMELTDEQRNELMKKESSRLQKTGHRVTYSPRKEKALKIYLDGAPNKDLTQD
Method in brief: as §1

[4] = molecular target: T3, USP48 (UniProt Q86UV5)
T3 sequence (whole entry): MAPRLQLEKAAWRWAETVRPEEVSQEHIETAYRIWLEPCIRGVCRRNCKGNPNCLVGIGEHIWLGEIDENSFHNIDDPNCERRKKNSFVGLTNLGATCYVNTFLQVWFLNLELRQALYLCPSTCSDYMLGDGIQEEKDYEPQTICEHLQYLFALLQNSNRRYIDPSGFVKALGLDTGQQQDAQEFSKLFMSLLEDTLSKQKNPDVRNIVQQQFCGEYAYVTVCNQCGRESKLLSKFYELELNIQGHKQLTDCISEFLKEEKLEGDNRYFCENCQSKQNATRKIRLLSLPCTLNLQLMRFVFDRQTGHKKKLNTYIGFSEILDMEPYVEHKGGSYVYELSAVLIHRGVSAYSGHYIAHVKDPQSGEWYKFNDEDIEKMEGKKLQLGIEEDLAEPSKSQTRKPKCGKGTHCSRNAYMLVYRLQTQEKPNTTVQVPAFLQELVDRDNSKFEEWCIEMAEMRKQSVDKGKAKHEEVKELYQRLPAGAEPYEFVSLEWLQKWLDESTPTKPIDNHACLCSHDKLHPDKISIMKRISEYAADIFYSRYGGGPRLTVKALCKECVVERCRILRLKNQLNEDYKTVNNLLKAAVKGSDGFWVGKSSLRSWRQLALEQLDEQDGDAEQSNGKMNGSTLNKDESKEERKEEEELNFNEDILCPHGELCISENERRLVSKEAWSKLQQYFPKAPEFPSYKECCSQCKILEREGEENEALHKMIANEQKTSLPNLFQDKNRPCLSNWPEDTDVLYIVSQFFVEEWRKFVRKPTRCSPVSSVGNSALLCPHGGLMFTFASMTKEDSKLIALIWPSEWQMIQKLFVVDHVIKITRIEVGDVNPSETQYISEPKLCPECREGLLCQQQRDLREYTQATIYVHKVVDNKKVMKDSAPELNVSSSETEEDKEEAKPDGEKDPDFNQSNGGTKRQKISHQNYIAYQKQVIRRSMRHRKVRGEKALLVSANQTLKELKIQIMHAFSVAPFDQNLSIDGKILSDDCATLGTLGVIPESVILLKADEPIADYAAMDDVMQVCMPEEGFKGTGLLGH
Method in brief: as §1

[5] = molecular target: T4, USP5 (UniProt P45974)
T4 sequence (whole entry): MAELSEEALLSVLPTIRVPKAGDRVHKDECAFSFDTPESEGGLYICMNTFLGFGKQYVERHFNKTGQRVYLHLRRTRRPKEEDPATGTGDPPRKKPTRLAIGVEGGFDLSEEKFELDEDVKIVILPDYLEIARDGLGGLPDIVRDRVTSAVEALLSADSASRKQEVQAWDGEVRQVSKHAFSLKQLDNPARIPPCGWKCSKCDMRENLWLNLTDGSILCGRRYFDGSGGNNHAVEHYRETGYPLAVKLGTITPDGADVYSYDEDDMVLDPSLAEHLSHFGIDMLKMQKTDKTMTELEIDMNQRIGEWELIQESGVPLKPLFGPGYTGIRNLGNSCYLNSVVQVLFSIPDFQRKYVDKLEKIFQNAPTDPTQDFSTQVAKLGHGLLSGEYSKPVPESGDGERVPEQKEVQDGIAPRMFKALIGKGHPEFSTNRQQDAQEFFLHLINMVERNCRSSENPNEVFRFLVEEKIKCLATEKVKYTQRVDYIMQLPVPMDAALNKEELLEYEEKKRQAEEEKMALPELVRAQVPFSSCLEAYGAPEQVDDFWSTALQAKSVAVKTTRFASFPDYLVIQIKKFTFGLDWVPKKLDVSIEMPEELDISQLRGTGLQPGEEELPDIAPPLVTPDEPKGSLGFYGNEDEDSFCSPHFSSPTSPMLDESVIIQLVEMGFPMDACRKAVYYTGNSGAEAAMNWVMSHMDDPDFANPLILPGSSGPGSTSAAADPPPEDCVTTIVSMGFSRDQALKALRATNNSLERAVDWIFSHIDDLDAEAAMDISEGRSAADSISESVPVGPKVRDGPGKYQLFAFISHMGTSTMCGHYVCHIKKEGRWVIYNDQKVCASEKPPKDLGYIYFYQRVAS
Method in brief: as §1

[6] = molecular target: USP54 (UniProt Q70EL1)
Chain of USP54 (Q70EL1 whole entry): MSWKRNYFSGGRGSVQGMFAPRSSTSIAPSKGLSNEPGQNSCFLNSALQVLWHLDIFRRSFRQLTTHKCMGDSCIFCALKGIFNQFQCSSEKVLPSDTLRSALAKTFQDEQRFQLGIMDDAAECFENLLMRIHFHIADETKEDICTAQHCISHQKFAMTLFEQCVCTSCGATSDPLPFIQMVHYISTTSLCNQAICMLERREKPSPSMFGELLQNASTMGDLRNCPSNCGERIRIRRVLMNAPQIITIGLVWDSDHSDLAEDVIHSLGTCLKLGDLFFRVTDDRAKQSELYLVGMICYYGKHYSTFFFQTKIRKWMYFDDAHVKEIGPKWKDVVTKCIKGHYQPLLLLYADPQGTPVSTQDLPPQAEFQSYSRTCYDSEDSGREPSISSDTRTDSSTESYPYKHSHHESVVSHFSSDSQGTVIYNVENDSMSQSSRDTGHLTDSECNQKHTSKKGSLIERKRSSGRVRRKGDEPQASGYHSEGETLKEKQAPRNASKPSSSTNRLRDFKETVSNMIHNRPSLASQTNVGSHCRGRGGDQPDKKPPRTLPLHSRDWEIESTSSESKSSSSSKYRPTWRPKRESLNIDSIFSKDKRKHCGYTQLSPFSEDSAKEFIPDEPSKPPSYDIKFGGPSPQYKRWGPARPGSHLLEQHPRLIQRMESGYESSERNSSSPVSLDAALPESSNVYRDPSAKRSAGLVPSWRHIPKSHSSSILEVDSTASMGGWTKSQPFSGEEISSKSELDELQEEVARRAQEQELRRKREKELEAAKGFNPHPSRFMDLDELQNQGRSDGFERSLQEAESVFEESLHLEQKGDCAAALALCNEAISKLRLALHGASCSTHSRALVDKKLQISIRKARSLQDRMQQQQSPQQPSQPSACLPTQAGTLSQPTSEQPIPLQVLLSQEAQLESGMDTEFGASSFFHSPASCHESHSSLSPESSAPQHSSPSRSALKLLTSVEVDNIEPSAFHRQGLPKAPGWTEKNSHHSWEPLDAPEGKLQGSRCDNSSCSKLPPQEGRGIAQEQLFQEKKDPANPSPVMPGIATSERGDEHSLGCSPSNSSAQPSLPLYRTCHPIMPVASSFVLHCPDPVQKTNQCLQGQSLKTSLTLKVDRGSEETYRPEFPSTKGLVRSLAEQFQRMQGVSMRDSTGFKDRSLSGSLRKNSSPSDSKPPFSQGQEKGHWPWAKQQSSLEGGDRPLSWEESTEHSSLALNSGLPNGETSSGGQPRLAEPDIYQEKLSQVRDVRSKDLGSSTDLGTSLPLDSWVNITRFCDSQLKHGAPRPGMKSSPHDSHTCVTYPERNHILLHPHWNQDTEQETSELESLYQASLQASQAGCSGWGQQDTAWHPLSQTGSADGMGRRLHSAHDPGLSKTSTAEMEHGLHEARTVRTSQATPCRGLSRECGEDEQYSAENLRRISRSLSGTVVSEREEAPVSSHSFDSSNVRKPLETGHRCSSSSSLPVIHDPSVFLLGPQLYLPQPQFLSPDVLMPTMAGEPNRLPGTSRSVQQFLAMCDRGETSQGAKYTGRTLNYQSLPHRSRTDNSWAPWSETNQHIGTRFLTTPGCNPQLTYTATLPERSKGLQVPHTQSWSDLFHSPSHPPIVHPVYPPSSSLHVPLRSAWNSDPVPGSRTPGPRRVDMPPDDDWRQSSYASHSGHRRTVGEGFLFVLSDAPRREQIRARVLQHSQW
Method in brief: as §1

[7] = molecular target: USP7 (UniProt Q93009)
Chain of USP7 (Q93009 whole entry, looked up): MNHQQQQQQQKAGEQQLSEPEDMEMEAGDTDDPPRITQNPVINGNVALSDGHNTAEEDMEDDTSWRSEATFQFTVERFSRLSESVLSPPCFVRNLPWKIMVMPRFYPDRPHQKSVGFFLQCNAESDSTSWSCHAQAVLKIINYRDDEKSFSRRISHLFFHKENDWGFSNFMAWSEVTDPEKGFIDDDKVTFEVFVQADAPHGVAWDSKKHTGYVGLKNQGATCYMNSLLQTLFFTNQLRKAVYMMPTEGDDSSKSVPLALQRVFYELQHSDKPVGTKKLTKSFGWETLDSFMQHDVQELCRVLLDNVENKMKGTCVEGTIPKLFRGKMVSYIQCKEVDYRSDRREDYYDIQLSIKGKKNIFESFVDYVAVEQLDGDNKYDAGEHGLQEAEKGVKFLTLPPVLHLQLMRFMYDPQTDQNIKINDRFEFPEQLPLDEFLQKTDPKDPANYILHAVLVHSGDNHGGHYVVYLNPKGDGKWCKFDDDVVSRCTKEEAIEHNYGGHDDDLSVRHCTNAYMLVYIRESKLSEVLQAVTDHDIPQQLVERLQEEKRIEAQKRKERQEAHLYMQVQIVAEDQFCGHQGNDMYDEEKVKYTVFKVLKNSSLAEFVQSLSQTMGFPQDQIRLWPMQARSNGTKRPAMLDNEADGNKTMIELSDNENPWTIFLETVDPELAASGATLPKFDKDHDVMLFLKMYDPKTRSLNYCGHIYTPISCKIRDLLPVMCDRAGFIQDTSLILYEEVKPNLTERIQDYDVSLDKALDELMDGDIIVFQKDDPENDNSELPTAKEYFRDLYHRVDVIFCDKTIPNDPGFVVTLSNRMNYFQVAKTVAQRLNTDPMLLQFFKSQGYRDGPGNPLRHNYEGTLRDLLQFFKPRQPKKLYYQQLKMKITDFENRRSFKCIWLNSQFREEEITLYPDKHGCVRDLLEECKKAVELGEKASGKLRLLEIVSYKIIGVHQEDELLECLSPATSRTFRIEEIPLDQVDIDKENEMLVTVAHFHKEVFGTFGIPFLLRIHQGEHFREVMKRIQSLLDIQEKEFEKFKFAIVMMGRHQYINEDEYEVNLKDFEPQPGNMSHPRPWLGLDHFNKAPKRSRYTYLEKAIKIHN
Method in brief: as §1

[8] = molecular target: T5, USP8 (UniProt P40818)
T5 sequence (whole entry): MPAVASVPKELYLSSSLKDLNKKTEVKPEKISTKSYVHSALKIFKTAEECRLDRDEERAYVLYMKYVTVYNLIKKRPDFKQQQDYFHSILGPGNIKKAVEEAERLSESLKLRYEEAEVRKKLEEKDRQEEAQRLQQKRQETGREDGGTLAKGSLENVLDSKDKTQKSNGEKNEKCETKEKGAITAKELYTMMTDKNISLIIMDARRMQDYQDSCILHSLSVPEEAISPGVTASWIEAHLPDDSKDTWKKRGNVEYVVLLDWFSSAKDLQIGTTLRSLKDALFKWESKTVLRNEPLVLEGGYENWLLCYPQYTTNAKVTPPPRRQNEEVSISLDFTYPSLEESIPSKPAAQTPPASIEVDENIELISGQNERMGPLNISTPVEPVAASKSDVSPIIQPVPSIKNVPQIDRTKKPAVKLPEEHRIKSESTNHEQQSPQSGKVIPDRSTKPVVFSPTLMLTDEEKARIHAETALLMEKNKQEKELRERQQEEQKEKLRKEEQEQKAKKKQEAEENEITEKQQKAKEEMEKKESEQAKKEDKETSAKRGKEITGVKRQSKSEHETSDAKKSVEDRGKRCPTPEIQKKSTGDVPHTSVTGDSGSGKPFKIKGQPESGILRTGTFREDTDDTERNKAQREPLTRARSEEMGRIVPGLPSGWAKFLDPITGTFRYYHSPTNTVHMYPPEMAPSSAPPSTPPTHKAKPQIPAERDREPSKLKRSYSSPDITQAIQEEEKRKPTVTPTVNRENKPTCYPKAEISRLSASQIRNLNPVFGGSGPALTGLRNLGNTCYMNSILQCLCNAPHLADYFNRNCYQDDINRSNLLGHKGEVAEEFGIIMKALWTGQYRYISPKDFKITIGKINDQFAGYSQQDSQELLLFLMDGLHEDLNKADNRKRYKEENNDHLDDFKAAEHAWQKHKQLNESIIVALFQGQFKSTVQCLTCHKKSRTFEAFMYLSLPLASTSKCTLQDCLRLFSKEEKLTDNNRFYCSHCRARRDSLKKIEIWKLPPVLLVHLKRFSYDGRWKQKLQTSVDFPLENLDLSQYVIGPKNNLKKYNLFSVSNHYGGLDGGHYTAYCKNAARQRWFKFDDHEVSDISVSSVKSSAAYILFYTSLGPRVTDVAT
Method in brief: as §1

[9] = molecular target: USP9X (UniProt Q93008)
Method in brief: as §1

[10] = molecular target: UniProt O00487
Chain of UniProt O00487 (O00487 whole entry): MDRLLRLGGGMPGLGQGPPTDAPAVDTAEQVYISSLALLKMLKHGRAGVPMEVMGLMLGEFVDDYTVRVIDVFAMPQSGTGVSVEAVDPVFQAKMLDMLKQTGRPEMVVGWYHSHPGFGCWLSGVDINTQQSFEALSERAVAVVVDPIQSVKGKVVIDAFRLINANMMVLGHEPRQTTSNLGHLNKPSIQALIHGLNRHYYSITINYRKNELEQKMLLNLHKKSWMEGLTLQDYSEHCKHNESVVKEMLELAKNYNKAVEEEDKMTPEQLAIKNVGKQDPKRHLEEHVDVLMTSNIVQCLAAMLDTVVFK
Method in brief: as §1

Measured: log2 ratio of Biotin-Ahx-Ub-VS probe labelling

Cc1cccc(C)c1NC(=O)CCl
inactive: [1] -0.0226 | [2] -0.0272 | [3] 0.139 | [4] -0.538 | [5] -0.194 | [6] 0.412 | [7] -0.264 | [8] -0.461 | [9] -0.187 | [10] -0.00227

Source: the supplement of paper PMC11732987, “Enantioselective OTUD7B fragment discovery through chemoproteomics screening and high-throughput optimisation” (Communications Chemistry, 2025)
